# Screening data: PubChem BioAssay, National Center for Advancing Translational Sciences (NCATS)
# DRD3 antagonist – antagonists of human D3 dopamine receptor. P35462. D3R cells, DiscoveRx beta-arrestin luminescence, antagonist mode; active compounds read low. max response, negative = inhibition, %. 2.5% of 360,000 active; in the data active = max response below about -50%; inconclusive = no clear call, values can overlap the other calls; note: % is set by controls: 0 for no effect and ±100 for the full control effect
#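 Cells plated overnight at 1500 cells/well, then exposed to library compounds with dopamine controls for 90 minutes at 37 degrees C. DiscoveRx reagent added for 30–60 minutes at room temperature; luminescence read, quantitative HTS format.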
# GLP-1R agonist – GLP-1 receptor (human) agonism. Potency, µM (series often up to 45.6 µM), for inactives: at the highest dose activation, actives largely listed as activators. P43220. HEK293 GLP-1R CRE-luciferase, luminescence, 4-6 h; cells express a hypersensitive GLP-1R form. 0.007% of 380,000 active. AID 624172; note: potency is the fitted concentration of half-maximal effect; % of control where 0% means no effect
# Target sequence (P43220 whole entry, looked up): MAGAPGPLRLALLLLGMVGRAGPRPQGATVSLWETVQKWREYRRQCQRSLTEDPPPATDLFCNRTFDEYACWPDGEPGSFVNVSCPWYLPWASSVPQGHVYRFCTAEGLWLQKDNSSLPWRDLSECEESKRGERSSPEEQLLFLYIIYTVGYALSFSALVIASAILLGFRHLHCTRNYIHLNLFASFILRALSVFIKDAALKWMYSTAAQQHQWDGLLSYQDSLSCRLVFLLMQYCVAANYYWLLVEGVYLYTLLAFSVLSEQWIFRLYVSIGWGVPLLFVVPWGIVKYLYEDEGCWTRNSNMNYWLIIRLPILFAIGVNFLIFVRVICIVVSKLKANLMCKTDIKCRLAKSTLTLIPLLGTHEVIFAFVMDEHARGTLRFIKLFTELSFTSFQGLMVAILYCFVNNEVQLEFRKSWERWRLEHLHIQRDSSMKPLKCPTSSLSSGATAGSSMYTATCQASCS
# GLP1R inv ag – GLP-1 receptor (human) inverse agonism; Potency, µM (highest dose often 38.3 µM), without a hit: at the top dose activity change, negative = inhibition, most hits filed as inhibitors; HEK293 GLP-1R CRE-luciferase, luminescence, 24 h; GLP-1R form is constitutively active; 1.6% of 410,000 active; note: potency is the fitted concentration of half-maximal effect; % is set by controls: 0 for no effect and ±100 for the full control effect; nearly all actives have a fitted effect of over 55% in size
#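 Cells are plated, allowed 12 hours at 37 deg C, then treated with compounds for 24 hr before luciferase detection reagent is added and luminescence is read after 12 min at room temperature. The HEK293 line carries constitutively active GLP-1R with a cAMP-responsive reporter.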
# D3 ag – agonists of human D3 dopamine receptor. max activation, %. 0.58% of 410,000 active. AID 652048. D3R DiscoveRx beta-arrestin cells, luminescence, 90 min; in the data active = max activation above about 30%; note: 0% is about no effect
#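 Agonist-mode cell screen: cells plated at 1500/well and incubated overnight at 37 °C, then exposed to library compounds for 90 min at 37 °C. Detection reagent was added for 30–60 min at room temperature, and luminescence was read.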
# GLP1R cytotox – cytotoxicity counter-screen for GLP-1 receptor inverse agonists; HEK293 cAMP-luciferase reporter cells, luminescence, 24 h; Potency, µM (highest dose often 38.3 µM), for the others: top-dose activity change, negative = inhibition, actives largely listed as inhibitors; 0.13% of 410,000 active;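 note: loss of luciferase light is scored as toxicity; potency is the fitted concentration of half-maximal effect; % is set by controls: 0 for no effect and ±100 for the full control effect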
#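 Step one: seed cells (200 cells/uL, DMEM with 10% Nu serum, 1% pen-strep). Step two: 12-hour incubation at 37 deg C. Step three: pin 23 nL compound, incubate 24 hr. Step four: add luciferase reagent, read luminescence 12 min later.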
# ClpP mod – qHTS Assay for Activators of ClpP. ATP-dependent Clp protease proteolytic subunit (Bacillus subtilis (strain 168)), P80244. purified B. subtilis ClpP, FRET peptide cleavage, 20 min. Potency, µM (top dose mostly 57.5 µM), inactives show at the top dose activity change, negative = active. 1.9% of 340,000 active. AID 651965, 2013; active = well fitted falling curve with a large enough effect; inconclusive = small, poorly fitted or top-dose-only effect; inactive = no such curve, though single readings can be large or run the other way; note: potency is the fitted concentration of half-maximal effect; the source files actives as falling curves though it sought activators and does not explain the sign; nearly all actives have a fitted effect of over 65% in size
# Target sequence (P80244 whole entry, looked up): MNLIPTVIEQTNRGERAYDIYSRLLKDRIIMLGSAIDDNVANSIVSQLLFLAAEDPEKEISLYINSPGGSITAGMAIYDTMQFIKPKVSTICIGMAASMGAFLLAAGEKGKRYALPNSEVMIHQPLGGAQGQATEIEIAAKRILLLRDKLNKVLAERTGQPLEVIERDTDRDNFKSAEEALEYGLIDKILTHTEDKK
#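 Purified B. subtilis ClpP, 10 microg/mL final in Tris/HCl pH8 with KCl, BSA, glycerol and Tween-20, cleaved an Abz/nitrotyrosine-quenched decapeptide. Fluorescence (ex 320, em 430) was read at 0 and 20 min at room temperature. Delta was normalized to 5.8 microM ADEP and DMSO/no-enzyme controls.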
# The depositor's hits bear a star; ? = inconclusive; nt = no result given; [ ] = another dose, or the depositor's remark. Most compounds without a hit are left out; they make up all but 5.7% or so of the library. Unless noted, calls come from the whole dose curve; as a rule, active = well fitted curve in the direction sought with a large enough effect; inconclusive = small, poorly fitted or top-dose-only effect, or another doubt; inactive = no such curve, though single readings can be large; an effect the other way counts as inactive or inconclusive.
SMILES,DRD3 antagonist,GLP-1R agonist,GLP1R inv ag,D3 ag,GLP1R cytotox,ClpP mod
CCn1c2c(c(=O)n3ncc(C(=O)Nc4ccc(C(=O)OC)cc4)c13)CN(Cc1ccc(OC)cc1)CC2,nt,nt,-1.5%,8.6,-2.4%,?
Cc1cccc2c(=O)cc(CSCC(=O)Nc3ccc(Cl)cc3)[nH]c12,nt,nt,-7.6%,-20.2,-15.7%,-5.9%
Cc1ccc(Nc2ncnc3nc[nH]c23)cc1,nt,nt,nt,nt,nt,0.9%
COC(=O)c1ccc2ccn(CC(=O)NC3CCCCC3)c2c1,2.1,-1.2%,-10.1%,3.2,-10.5%,8.91µM*
Cc1ccc(C)c(-n2c(-c3ccc4c(c3)OCO4)n[nH]c2=S)c1,8.7,2.3%,?,-10.5,-24.8%,28.2µM*
Cc1ccccc1C(=O)Nc1ccc2oc(-c3ccc(Cl)c(Cl)c3)nc2c1,nt,nt,-4.8%,-5.3,-12.7%,?
CCc1ccc2oc(C(=O)Nc3cc(Cl)ccc3OC)cc(=O)c2c1,nt,nt,-3.5%,0.9,8.2%,1.2%
COc1cc(/C=C/c2sc3ccccc3[n+]2CCCS(=O)(=O)[O-])ccc1O,?,-2.5%,31.4%,-1.7,10µM*,nt
CCOc1ccc2c(c1)c(N=NC(N)=S)c(O)n2C,-15.7,-1.7%,-1.2%,3.8,?,-0.2%
CCC(CO)Oc1cc(NCc2ccccc2)c2ncn(C(C)C)c2c1 (stereo unspecified),4.6,2.0%,9.7%,37.0*,-23.2%,-1.8%
CCc1ccc2[nH]c(=O)c(CN(CCN(CC)CC)C(=O)NC3CCCCC3)cc2c1,-12.7,8.8%,10µM*,-16.7,?,?
Cc1cccc(Oc2sc(C(=O)c3ccccc3)c(N)c2C#N)c1,-12.2,8.8%,?,-11.8,-4.0%,14.1µM*
CC(C)CN1CCC(=O)N([C@H](COc2ccccc2)Cc2ccccc2)CC1,3.8,-0.4%,?,-26.1,-12.3%,1.0%
CCSc1nc(-c2ccc(OC)cc2)cc(-c2ccccc2)c1C#N,15.2,-14.3%,-13.2%,1.0,0.6%,28.2µM*
Cc1ccc(-c2nn(-c3ccccc3)cc2C2SCC(=O)N2Cc2ccccc2)o1 (stereo unspecified),-17.4,10.6%,11.2µM*,-7.8,5.6%,?
CCOC(=O)c1ccccc1NC(=O)CSc1nnnn1C1CCCCC1,-77.1*,11.7%,-21.3%,-29.7,0.0%,-26.5%
Cc1cccc(N2CCN(C(=O)c3cccs3)CC2)c1C,7.0,-0.5%,?,4.5,6.6%,5.1%
COc1ccccc1CNC(=O)CCn1cnc2ccccc2c1=O,nt,nt,1.8%,-17.8,0.6%,0.4%
CC(C)(Oc1ccc(Cl)cc1)C(=O)Nc1ccc2oc(-c3ccncc3)nc2c1,53.1,0.1%,-2.9%,-15.9,-7.4%,28.2µM*
C[C@@H]1COc2cc(N3CC[C@H](O)C3)ccc2S(=O)(=O)N1,-20.2,0.3%,19.7%,3.7,4.1%,-3.9%
COc1cc(C(=O)NC(=S)NNC(=O)c2ccc3c(c2)OCO3)cc(OC)c1OC,11.5,6.7%,-3.6%,30.2*,-6.6%,nt
O=C(CCS(=O)(=O)Cc1ccc(Cl)cc1)NCCCN1CCN(c2ccccc2F)CC1,-69.7*,-5.9%,?,1.6,-11.5%,-1.3%
COc1cccc(-c2cc(NC=O)c3ncc(-c4ccc(C(C)=O)cc4)n3c2)c1,6.5,?,?,-2.0,-17.5%,?
O=C(O)C1(C(=O)O)CCCC1,3.1,-0.9%,-12.4%,6.2,7.8%,nt
CCOC(=O)C1(Cc2ccccc2)CCN(Cc2cccn2-c2nccs2)CC1,-25.1,3.4%,0.0%,-21.6,?,4.47µM*
SMILES,DRD3 antagonist,GLP-1R agonist,GLP1R inv ag,D3 ag,GLP1R cytotox,ClpP mod
C=CCc1ccccc1OCC(O)CN1CCN(CCN2C(=O)c3cccc4cccc(c34)C2=O)CC1 (stereo unspecified),-4.0,-29.0%,?,-33.8,-11.4%[1.53 µM],-10.3%
COc1cc(NC(=O)N2CCc3nc(Nc4cc(Cl)cc(Cl)c4)ncc3C2)cc(OC)c1OC,-15.8,-1.6%,10µM*,-1.1,?,-16.1%
CCOC(=O)C1=NN(C(=O)c2ccc(C)cc2)C(O)(c2ccc(Cl)cc2)C1 (stereo unspecified),-57.3*,-10.6%,-3.3%,-8.7,3.7%,1.6%
C[C@@H](C1=C(CCN(C)C)Cc2ccccc21)c1ccccn1,nt,2.5%,nt,-19.8,nt,nt
N#Cc1c(-c2ccccc2)cc(-c2cccs2)nc1SCC(=O)O,-55.2*,-0.4%,?,-16.1,8.3%,-2.2%
CC(C)(C)c1ccc(-c2n[nH]c(=S)n2-c2ccccc2)cc1,9.4,0.2%,31.5%,0.0,?,8.91µM*
CC(=O)N1CCc2c(sc(NC(=O)c3ccc([N+](=O)[O-])o3)c2C#N)C1,-59.1*,-0.3%,7.7%,-12.3,-22.6%,-5.2%
CCNc1nc(Cl)nc(NC2CCCCC2)n1,3.3,52.0%,15.6%,-4.1,27.2%,3.0%
Cc1ccc(C)c(N2CCN(CCCc3ccccc3)CC2)c1,-65.3*,6.3%,?,-19.9,?,-3.3%
CCCCNC(=O)C1=C(N)C(C(=O)Nc2ccc(C)c(S(=O)(=O)N3CCCCC3)c2)SC1=Nc1ccc(C)cc1C (stereo unspecified),-19.2,-4.5%,12.6µM*,-3.8,8.7%,-3.3%
c1ccc2c(OCCCN3CCCCCC3)cccc2c1,-60.2*,-3.7%,-13.7%,-16.3,?,-28.2%
COC(=O)c1cc(Nc2nc3ccccc3nc2NS(=O)(=O)c2ccc(C)cc2)ccc1Cl,nt,0.8%,0.4%,5.0,4.1%,-22.0%
O=C(C1CCN(S(=O)(=O)c2cccc3cccnc23)CC1)N1CCn2c1nc1ccccc12,-184.4*,-1.1%,8.6%,-40.5,-10.8%,-0.2%
CC1CCCCC1NC(=O)CCC(=O)N1CCOc2ccc(Cl)cc21 (stereo unspecified),-53.4*,6.1%,?,-19.6,-11.0%,-2.2%
O=C(/C=C/Nc1ccccc1F)c1ccc(Br)cc1,-20.7,-17.9%,-16.5%,-15.1,-9.3%,-1.7%
O=C(Cc1ccccc1)NNc1ccc2ccccc2c1,-6.6,-0.9%,0.562µM*,-3.2,-15.4%,-27.1%
Nc1nc(-c2ccccc2)c(N=Nc2ccccc2Cl)s1,-59.4*,-0.8%,?,-7.9,?,-2.2%
O=C(CSc1nc2ccccc2s1)N1c2ccccc2Sc2ccc(C(F)(F)F)cc21,1.3,-4.4%,5.01µM*,3.3,2.8%,-1.3%
CNCC(O)CN(c1ccccc1)c1ccccc1 (stereo unspecified),-21.7,1.0%,6.31µM*,-6.5,-1.6%,nt
COc1ccc(NC(=O)C2CCN(c3cc(C)nc4c(-c5ccc(Cl)cc5)c(C)nn34)CC2)cc1,nt,-0.6%,7.7%,4.3,-3.9%,?
Brc1cccc(CN2CCN(c3ncccn3)CC2)c1,-13.2,10.8%,?,4.2,3.1%,nt
Cc1ccc2c(=O)cc(C(=O)Nc3sc4c(c3C(N)=O)CCCC4)oc2c1,nt,nt,-8.9%,-8.6,-1.5%,0.8%
CCN(c1ccccc1)S(=O)(=O)c1cccc(C(=O)NCc2ccccn2)c1,-7.8,4.0%,0.2%,-2.7,5.8%,-2.6%
